HCV inhibitor: qHTS Assay for Inhibitors of Hepatitis C Virus (HCV). AID 651820, 2012. Huh7.5.1 HCVcc-Cre infection, luciferase reporter, 44 h. actives 3.4% (n = 340,000). Potency, µM (series often up to 41.8 µM), without a hit: top-dose activity change, negative = inhibition, usual class: inhibitors; also: potency is read from the fitted curve at half-maximal effect
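Cells seeded at 1,000/well and cultured 4 h, then compounds added followed by HCVcc-Cre virus (~0.5 moi). After 44 h further culture, luciferase substrate was added, plates held 15 min at room temperature, and luminescence read for 15 sec.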
LASV entry inh: qHTS for Inhibitors of binding or entry into cells for Lassa Virus. AID 540256, 2011. Potency, µM (highest dose often 37.9 µM), without a hit: at the highest dose activity change, negative = inhibition, actives largely listed as inhibitors. Lassa virus pseudotype entry inhibition, cell reporter. actives 1.2% (n = 300,000); calls by dose curve; tested in HEK293 cells; also: potency is read from the fitted curve at half-maximal effect; nearly all actives have a fitted effect of over 50% in size
Pf growth 48h: Primary qHTS for delayed death inhibitors of the malarial parasite plastid, 48 hour incubation; actives 5.9% (n = 310,000); AID 504832, 2011; Potency, µM (titrated, usually from 28.7 µM), inactives show at the top dose activity change, negative = inhibition, most hits filed as inhibitors; P. falciparum luciferase growth in erythrocytes, 48 h; also: potency is read from the fitted curve at half-maximal effect
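Read-out is firefly luciferase luminescence from an integrated reporter in P. falciparum, so falling signal marks reduced parasite growth. Infected erythrocytes were at 2% hematocrit and 0.1% parasitemia (final) in Albumax-supplemented RPMI 1640.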
Marburg entry inh: qHTS for inhibitors of binding or entry into cells for Marburg Virus; Marburg virus pseudotyped entry inhibition, cell reporter; Potency, µM (top dose mostly 37.8 µM), for the others: at the highest dose activity change, negative = inhibition, most hits filed as inhibitors; actives 1.8% (n = 300,000); calls by dose curve; tested in HEK293 cells; also: potency is read from the fitted curve at half-maximal effect
HCMV antiviral: qHTS Assay for inhibitors of the human cytomegalovirus (HCMV); HFF cells, HCMV-luciferase reporter, 72 h; stronger effect = lower value; activity change, negative = inhibition, % at 57.5 µM; actives 4.5% (n = 410,000); in the data active = activity change below about -60%; inconclusive = no clear call, values can overlap the other calls; inactive = above about -39%
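Human foreskin fibroblasts infected with luciferase-reporter HCMV at MOI 1 PFU/cell, compounds at two doses. Luciferase measured 72 h post infection; normalized to buffer-only basal and Salinomycin (10uM) controls.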
Pf growth 96h: Primary qHTS for delayed death inhibitors of the malarial parasite plastid, 96 hour incubation | P. falciparum luciferase reporter growth, 96 h | Potency, µM (highest dose often 28.7 µM), for the others: at the highest dose activity change, negative = inhibition, most hits filed as inhibitors | actives 6.9% (n = 320,000) | AID 504834, 2011; also: potency is read from the fitted curve at half-maximal effect
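Readout is luminescence from an integrated firefly luciferase in P. falciparum. Red cells, 2% hematocrit and 0.05% parasitemia final, were cultured with compound through two parasite generations (96 hours) at 37 C, 5% CO2.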
The depositor's hits bear a star; [ ] = remark or other dose. The list is not random: actives were taken first. Their share in the collection is about 14%. Unless noted, calls follow the shape of the dose curve; as a rule, active = well fitted inhibition curve with a large enough effect; inconclusive = small, poorly fitted or top-dose-only effect, or another doubt; inactive = no such curve, though single readings can be large or run the other way. % is scaled to controls: 0 for no effect and ±100 for the full control effect.

What do the screens show for `CCOC(=O)c1c(NC(=O)CSc2nc3ccc(OC)cc3[nH]2)sc2c1CC(C)(C)NC2(C)C`?
HCV inhibitor: inconclusive; LASV entry inh: inconclusive; Pf growth 48h: inconclusive; Marburg entry inh: inconclusive; HCMV antiviral: -3.6; Pf growth 96h: 5.86µM*

What do the screens show for `CCN(CC)CCN(C(=O)/C=C/c1cccs1)c1nc2ccc(OC)cc2s1`?
HCV inhibitor: inconclusive; HCMV antiviral: 3.8

Results for COc1ccc(-c2noc(-c3cccnc3N3CCN(c4ccc(OC)cc4)CC3)n2)cc1 ?
LASV entry inh: 13.5%[46.1 µM]; Marburg entry inh: 2.8%[46.1 µM]; HCMV antiviral: 1.2

Results for COc1cccc(CNc2ccc(N3CCC(C)CC3)cc2)c1OC ?
HCV inhibitor: -10.6%; LASV entry inh: -3.6%; Pf growth 48h: 1.85µM*; Marburg entry inh: -18.9%; HCMV antiviral: -37.8; Pf growth 96h: inconclusive

What do the screens show for `O=C(NC1CCCC1)C(c1ccccn1)N(C(=O)c1csnn1)c1ccccc1F` (configuration not stated)?
HCV inhibitor: 9.1%; LASV entry inh: 16.6%; Pf growth 48h: -1.2%; Marburg entry inh: 10.4%[46.1 µM]; HCMV antiviral: -23.2; Pf growth 96h: 15.1%

How did O=C(NCC1CC1)c1cnc(N2CCN(Cc3cccc(F)c3)C2=O)s1 do in these assays?
HCMV antiviral: -98.7*

What do the screens show for `COc1ccccc1OCc1cc(C(=O)N2CCCC(OCc3cccnc3)C2)no1` (configuration not stated)?
HCV inhibitor: -6.9%; LASV entry inh: -3.8%[46.1 µM]; Pf growth 48h: 1.6%; Marburg entry inh: 10.1%[46.1 µM]; HCMV antiviral: 45.5; Pf growth 96h: 11.7µM*

What do the screens show for `Cc1cccc(C(=O)NCC(=O)N2CCN(S(=O)(=O)/C=C/c3ccccc3)CC2)c1`?
HCV inhibitor: -4.1%; LASV entry inh: 0.7%; Pf growth 48h: inconclusive; Marburg entry inh: 5.7%; HCMV antiviral: -7.2; Pf growth 96h: -22.6%

Results for Cn1c(CSCc2ccc(F)cc2)nnc1SCC(=O)N1CCN(c2ccccc2)CC1 ?
HCV inhibitor: inconclusive; LASV entry inh: inconclusive; Pf growth 48h: -19.2%; Marburg entry inh: inconclusive; HCMV antiviral: -68.5*; Pf growth 96h: inconclusive

How did CC(NCc1ccccc1O)C12CC3CC(CC(C3)C1)C2 (configuration not stated) do in these assays?
HCV inhibitor: -4.7%; Pf growth 48h: 0.0657µM*; HCMV antiviral: -86.9*; Pf growth 96h: 0.104µM*

Results for COc1ccc(NCc2cc3cc4c(cc3n(CC(=O)Nc3cc(C)ccc3C)c2=O)OCCO4)cc1 ?
LASV entry inh: 5.1%[46.1 µM]; HCMV antiviral: -73.2*

How did COc1cccc(-c2c(C#N)c(N)nc3c2c(C)nn3-c2ccccc2)c1O do in these assays?
HCV inhibitor: inconclusive; Pf growth 48h: 0.37µM*; HCMV antiviral: 5.0; Pf growth 96h: 0.522µM*

Results for CSc1nn(Cc2cccc(Cl)c2)c(N(C(C)=O)C(C)=O)c1S(=O)(=O)c1ccccc1 ?
LASV entry inh: inconclusive; Marburg entry inh: -22.7%[46.1 µM]; HCMV antiviral: -19.3

How did Cc1ccccc1CSCC(=O)NC(=O)NCc1ccco1 do in these assays?
HCV inhibitor: 10.3%; LASV entry inh: -38.1%; Pf growth 48h: 49.3%; Marburg entry inh: -7.1%; HCMV antiviral: 35.4; Pf growth 96h: 6.57µM*

What do the screens show for `CC1(C(=O)NCc2ccccc2)CSCC(=O)N1C1CCN(Cc2ccccc2)CC1` (configuration not stated)?
HCMV antiviral: -27.4

Results for CCN(CC)S(=O)(=O)c1ccc(N2CCOCC2)c(NC(=O)COc2ccccc2)c1 ?
HCV inhibitor: inconclusive; Pf growth 48h: 9.28µM*; HCMV antiviral: 21.8; Pf growth 96h: inconclusive

What do the screens show for `CC(C)Cn1[nH]c2c3c(ccc2c1=O)C(=O)c1ccccc1C3=O`?
HCV inhibitor: 11.2µM*; LASV entry inh: inconclusive; Pf growth 48h: 10.4µM*; Marburg entry inh: -28.4%; Pf growth 96h: inconclusive

Results for CC1CCCCN1c1nc(-c2ccncc2)nc2ccccc12 (configuration not stated) ?
HCV inhibitor: 10µM*; LASV entry inh: -10.4%; Pf growth 48h: 8.28µM*; Marburg entry inh: inconclusive; HCMV antiviral: -33.4; Pf growth 96h: 3.6%

What do the screens show for `C(=C1/CCCC2=C1Nc1ncnn1C2c1ccccc1)/c1ccccc1` (configuration not stated)?
Pf growth 48h: 11.7µM*; Pf growth 96h: -9.2%

Results for O=C(O)/C=C/c1cn(-c2ccccc2)nc1-c1ccc(-c2ccc([N+](=O)[O-])cc2)o1 ?
HCV inhibitor: 4.0%; LASV entry inh: -13.6%; Pf growth 48h: 8.9%; Marburg entry inh: 2.1%[46.1 µM]; HCMV antiviral: inconclusive; Pf growth 96h: 5.7%

What do the screens show for `CCCCc1ncc(CN2CCCC(C(=O)c3ccc(SC)cc3)C2)[nH]1` (configuration not stated)?
HCV inhibitor: inconclusive; LASV entry inh: -4.9%; Pf growth 48h: 9.28µM*; Marburg entry inh: -10.8%[46.1 µM]; HCMV antiviral: -2.7; Pf growth 96h: 24.6%[5.75 µM]

Results for CCn1c2c(c(=O)n3ncc(C(=O)Nc4ccc(C(=O)OC)cc4)c13)CN(Cc1ccc(OC)cc1)CC2 ?
LASV entry inh: 26.3%[46.1 µM]; HCMV antiviral: 19.7

Results for COCCNC(=O)CN(C(=O)Cn1nnc2ccccc21)c1ccccc1C ?
HCV inhibitor: 9.4%; Pf growth 48h: 10.7%; HCMV antiviral: -29.5; Pf growth 96h: 13.1%

How did N#Cc1cc2c(nc1SCC(=O)Nc1ccc(OC(F)(F)F)cc1)C1CCN2CC1 do in these assays?
LASV entry inh: -29.3%[46.1 µM]; HCMV antiviral: -71.9*

How did CN(C)c1ccc(/C=C/CNC[C@H]2O[C@@H](n3ccc(N)nc3=O)[C@H](O)[C@@H]2O)cc1 do in these assays?
HCMV antiviral: -22.8

Source: PubChem BioAssay
